Source: PubChem
Sampled rows, rich in hits. Any-hit rate of the full collection: about 2.3%.
Gli-Sufu block: antagonists of Gli-Sufu signaling | Sufu-KO-LIGHT fibroblasts, Gli luciferase reporter luminescence | inhibition, % at 5 µM | 340,000 tested, 0.74% active | AID 588413;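 active = inhibition above about 55%, limit read from the data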;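 note: 0% = DMSO-treated cells and 100% = wells with medium but no cells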
697 NFkB inh: lowers PMA/ionomycin-induced NF-kB signal in 697 B cells. inhibition, % at 4 µM. 330,000 tested, 0.33% active. 697 B-cell NF-kB luciferase reporter, 16 h. AID 435022; in the data active = inhibition above about 35%
Jurkat NFkB inh: lowers PMA/ionomycin-induced NF-kB signal in Jurkat cells; PMA/ionomycin-induced NF-kB luciferase reporter, luminescence; inhibition, % at 4 µM; 330,000 tested, 0.53% active; in the data active = inhibition above about 50%
TRPM1 prom inh: MITF TRPM1 promoter inhibition in SK-MEL-5 cells; SK-MEL-5 TRPM1 promoter luciferase, 24 h; inhibition, % at 12.5 µM; 330,000 tested, 0.83% active; AID 488899;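 active = mean inhibition across replicates of 60% or more, whatever share of single replicates reaches that level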
EBV LMP1 NFkB: inhibitors of Epstein-Barr LMP1-induced NF-kappaB reporter; LMP1-induced NF-kappaB luciferase reporter cells, luminescence; inhibition, % at 12.5 µM; 350,000 tested, 0.69% active; AID 504558; in the data active = inhibition above about 41%;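 note: 0% = neutral control wells and 100% = reference inhibitor control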
Shn3 3UTR inh: Schnurri-3 reporter inhibition in Clone20 osteoblasts; Clone20 osteoblast Shn3 3'UTR firefly luciferase, 24 h; inhibition, % at 12.5 µM; 360,000 tested, 0.52% active; AID 588674;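 active = mean inhibition of at least 75% with every replicate also reaching 75%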;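 note: 0% = median of neutral control wells and 100% = pilot-screen positive control compound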
* hit, by the source's call; u = inconclusive; x = no result given.

SMILES	Gli-Sufu block	697 NFkB inh	Jurkat NFkB inh	TRPM1 prom inh	EBV LMP1 NFkB	Shn3 3UTR inh
CC(O)(c1ccncc1)c1nc(-c2cccc(C(F)(F)F)c2)cs1 (configuration not stated)	x	x	x	x	x	85.2*
O=C(NCc1ccc(OC(F)(F)F)cc1)C1CC(c2c(Cl)cccc2Cl)=NO1 (configuration not stated)	14.0	-1.3	-7.9	x	41.3*	12.7
CCN1CCN(S(=O)(=O)c2cc(OCC(=O)NC3CCCCC3)c(C)cc2Cl)CC1	5.6	-61.1	22.1	31.0	26.1	57.5
O=C(Nc1ccc2nccnc2c1)c1cnccn1	-22.1	-14.9	-34.1	-36.3	-7.7	-16.1
CCOc1ccc(-c2csc3ncn(-c4ccc(OC)cc4)c(=O)c23)cc1	0.5	9.3	10.1	13.4	5.0	0.1
CCOC(=O)C1=C(C)NC(=O)NC1c1c(OC)ccc2ccccc12 (configuration not stated)	7.6	-5.9	-8.4	-12.2	0.0	-0.6
O=C(Nc1ccc(Nc2ccccc2)cc1)c1ccc(Cl)cc1	-13.2	-15.0	-18.3	-23.2	-9.8	10.7
CCCCCCN1C(=O)C(O)=C(C(C)=O)C1c1ccc(Cl)cc1 (configuration not stated)	2.5	-15.4	-5.4	-3.4	2.5	-6.0
CCC(C)C(=O)Nc1ncc2c(n1)CC(c1cccs1)CC2=O (configuration not stated)	2.3	-11.3	-7.9	6.0	-4.4	5.7
COc1ccc(CC(N)c2csc(NC(=O)Nc3ccccc3Cc3ccccc3)n2)cc1 (configuration not stated)	x	x	x	x	x	48.4
Cc1ccc(Cl)cc1N1CCN(C(=O)c2noc(C)c2[N+](=O)[O-])CC1	30.2	20.5	-0.9	8.6	-10.8	-35.0
CN(C)S(=O)(=O)c1ccc(C(=O)Nc2nc(-c3cc4ccccc4o3)cs2)cc1	50.0	22.5	33.8	14.8	2.1	61.8
O=C(NCCc1ccc(Cl)cc1)C1CCC(CNc2nc(=S)[nH]c3ccccc23)CC1 (configuration not stated)	23.6	-26.8	0.1	76.3*	14.7	35.8
Cc1nc2ccccn2c1C(=O)N=Nc1c(O)n(CCC(C)C)c2ccccc12	21.8	-48.4	-10.0	56.6	36.2	86.0*
O=C1C(=Cc2ccc(F)cc2)Cc2ccccc21	x	x	x	x	x	-18.7
COc1cc(OC)cc(-c2oc(=O)c3cc(OC)c(OC)cc3c2C(F)(F)F)c1	3.0	-1.0	9.7	69.9*	-4.0	-1.5
Cc1ccccc1-n1nnnc1SCC(N)=O	2.5	4.7	-6.9	5.2	-4.4	13.2
O=C(Nc1ccccn1)NC1CCS(=O)(=O)C1 (configuration not stated)	-0.3	14.4	10.5	6.2	-2.0	19.4
COc1ccc(-c2csc(NC(=O)c3ccccc3NS(=O)(=O)c3ccc(F)c(F)c3)n2)cc1	75.3*	-7.6	15.6	77.0*	u	79.3
CCN1CCN(Cc2ccc(NC(=O)c3cc(NC(=O)c4ccno4)cc(OC)c3)cc2C(F)(F)F)CC1	27.8	-8.6	-23.7	-4.4	1.0	2.7
Nc1nc(Sc2ccc([N+](=O)[O-])c3nonc23)c2[nH]cnc2n1	-27.0	x	x	82.1*	3.2	39.3
COc1ccc(-c2cc(=O)oc3cc(OC(=O)C4CCCCC4)c(Cl)cc23)cc1	x	-3.1	9.8	-2.2	33.6	20.4
O=C(Nc1ccc2c(c1)OCCO2)c1cccc2nc3ccccc3nc12	9.1	-4.7	2.3	73.1*	-8.2	52.2
COC1=C(Br)C(=O)c2ncccc2C1=O	16.3	x	x	65.0*	3.6	60.9
COc1ccc2[nH]c3c(=O)n(CCCCC(=O)N4CCC(C(N)=O)CC4)c(=S)[nH]c3c2c1	0.8	1.3	-5.7	0.6	65.1*	-21.0
SMILES	Gli-Sufu block	697 NFkB inh	Jurkat NFkB inh	TRPM1 prom inh	EBV LMP1 NFkB	Shn3 3UTR inh
Cc1cc(C)cc(NC(=S)N(CCCN2CCN(C)CC2)Cc2cccs2)c1	2.1	11.8	-7.6	-2.5	8.1	13.9
Oc1oc(-c2ccc(Br)cc2)nc1/C=N/c1ccccn1	-12.9	-6.9	-56.4	-41.2	1.6	-65.3
CN(CCOc1ccc(Cl)cc1)C(=O)c1cccc(S(=O)(=O)N2CCN(Cc3ccccc3)CC2)c1	43.1	x	x	x	18.1	91.5*
COc1ccc(S(=O)(=O)N2CCCC(C(=O)N3CCOCC3)C2)cc1Cl (configuration not stated)	-4.7	-2.9	-23.7	-18.4	-4.4	10.8
Cc1ccc(NC(=O)CCC(=O)N/N=C/c2ccc([N+](=O)[O-])o2)cc1C	-5.9	18.3	3.9	79.1*	-4.3	x
O=C(NCCC1=CCCCC1)C1CCC(CNc2nc(=S)[nH]c3ccccc23)CC1 (configuration not stated)	5.3	-0.7	0.2	64.0*	-1.6	53.6
CC1(C)CC(N2CCOCC2)=CC(=[N+]2CCOCC2)C1	-7.2	-1.6	-13.6	9.1	5.9	3.7
COc1cc(Br)c(CC(=O)NNC(=O)c2ccc(F)cc2)cc1OC	3.9	15.7	11.4	10.6	3.8	-8.2
C/C(=N\NC(=O)c1ccccc1-n1cccc1)c1ccccn1	x	x	x	x	8.2	93.0*
O=C(c1ccc(NS(=O)(=O)c2ccc(F)cc2)cc1)N1CCCCCC1	29.4	12.1	13.3	3.9	-1.7	-10.2
CCc1ccc(C(=O)CSc2n[nH]c(-c3ccncc3)n2)cc1	-3.5	-6.7	13.3	-5.6	5.0	-15.5
Cc1ccc(C)c(NC(=S)NC(NC(=O)N(C)C)C(Cl)(Cl)Cl)c1 (configuration not stated)	4.5	10.1	11.8	-6.8	-0.9	-0.6
CNC(=O)c1cc(S(=O)(=O)NCc2ccncc2)ccc1OC	6.9	-30.2	13.7	-5.3	-2.0	28.2
CC(=NNC(=S)Nc1ccccc1Cl)c1ccccn1	92.5*	x	x	46.5	57.2*	90.3*
COc1cc2ccccc2cc1C(=O)NC1CCCC1	-26.1	-16.7	-43.4	-16.0	-14.9	-1.3
Cc1cc2c(NCCc3ccccc3)ncnc2s1	x	-22.9	9.5	0.8	-26.3	48.0
O=C(/C=C/c1ccc(F)cc1)NC(=S)NNC(=O)c1cnccn1	5.0	-60.6	-14.3	21.2	36.3	89.3*
Cc1ccnc(NS(=O)(=O)c2ccc(NC(=O)CN3C(=O)CCC3=O)cc2)n1	-19.2	12.3	1.6	-0.5	-1.4	8.6
Oc1c(Cl)cc(Cl)cc1C1=NNC(c2ccc(Cl)cc2)C1 (configuration not stated)	-35.6	x	x	-2.6	48.6*	-56.2
COC(=O)c1ccc2nc(Nc3nc4ccc(F)cc4s3)sc2c1	-29.1	x	x	83.6*	36.8	39.2
Cn1nc(C(C)(C)C)cc1C(=O)N1CCCCC1c1cc(C(=O)Nc2ccc(F)c(Cl)c2)no1 (configuration not stated)	x	x	x	x	x	85.6*
O=C(O)c1cccnc1	8.5	12.9	-3.8	-8.5	84.7*	-9.9
CC1CN(C(=O)c2cccc(S(=O)(=O)Nc3ccc(Cl)cc3)c2)CC(C)O1 (configuration not stated)	-0.5	-1.5	-3.7	9.5	6.0	9.3
CCCOc1ccc(C(=O)C(CN2CCCC2)c2ccccc2)cc1 (configuration not stated)	4.0	x	x	77.4*	-35.7	94.9*
